# Experimental data published in PubChem BioAssay (NCI).
# This is part of a sample that, as a whole, favours compounds with a hit. Of some 83,000 tested, about 20% had one in any assay.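 Activity criterion: percent growth below 10, measured after cells in 96-well plates were exposed to a single compound concentration for 48 hours.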 Values without a mark were called inactive. Calls of active or inactive are those of the source.
# Tested on: PC-3 prostate
# Assay: NCI-60 one-dose screen, 48 h (100 = growth as untreated, 0 = no growth, -100 = all killed)
# Settings: 10 µM unless noted
# Experimental: Growth inhibition of the PC-3 human tumor cell line is measured as a screen for anti-cancer activity. Cells are grown in 96 well plates and exposed to the test compound for 48 hours. Compounds are tested at a single concentration, which is 10^-5 M for most compounds. The reported endpoint is percent growth (GI% or GIPRCNT), where numbers from 0 - 100% represent growth inhibition, and numbers from -100% - 0 represent cell death. For example, a value of 40 represents 60% growth inhibition. A value of 0 means no net growth occurred over the course of the experiment. A value of -40 indicates 40% of cells at the beginning of the experiment died by the end of the experiment. A value of -100 means all cells are dead at the end of the experiment.
# NCI-60 Human Tumor Cell Lines Screen was performed using the standard one-dose NCI protocol, which is described in more detail at https://dtp.cancer.gov/discovery_development/nci-60/default.htm.
# Compounds with GIPRCNT values below 10 were considered active. Activity score was based on GIPRCNT using the following formula: […]
# Score is 0 for GIPRCNT values of 100 or above, 50 for GIPRCNT values of 0, and 100 for GIPRCNT values of -100.
row,Compound,growth
1,O=C1CCC(C(=O)N/N=C/c2cc(F)ccc2F)N1 (stereo not given),95.8%
2,O=Nc1ccc(NC(=O)Nc2ccc([N+](=O)[O-])cc2)cc1,72.2%
3,CC1(C)CC[C@]2(CO)CC[C@]3(C)[C@](O)([C@H](O)C[C@@H]4[C@@]5(C)CCCNC(C)(C)[C@@H]5CC[C@]43C)[C@@H]2C1,75.9%
4,Cc1nn(C)c2ncnc(N/N=C/c3cccc(O)c3O)c12,35.9%
5,Fc1cccc(CNc2c3ccccc3nc3ccccc23)c1,49%
6,c1csc(-c2cn3nc(-c4c[nH]c5ccccc45)sc3n2)c1,26.5%
7,Cc1cn(C)cn1,93.9%
8,O=c1ccc2ccc(OCCN3CCCCC3)cc2o1,23.5%
9,O=C1CCCC1[n+]1ccccc1 (stereo not given),81.7%
10,Cc1nc2ccccc2c(/C=C/c2ccc(F)cc2)c1C(=O)/C=C/c1ccccc1,29.8%
11,C=C1C(=O)O[C@@H]2C3C(=C(C)CC[C@@H]12)CC1O[C@]13C (stereo not given in full),85.2% [6.75 µM]
12,O=C1C(Cl)=C(Nc2ccccc2)C(=O)c2ccccc21,39.7%
13,CN(C)c1ccc(/C=N\NC(=O)c2ccc3nc(-c4ccc(Cl)cc4)[nH]c3c2)cc1,46.8%
14,CCOC(=O)/C=C1\S/C(=N\Nc2cc(=O)[nH]c3ccc(Br)cc23)N(c2ccccc2)C1=O,44.1%
15,O=C(NN1C(=O)CSC1c1cccc([N+](=O)[O-])c1)c1ccc(NC(=O)c2ccccn2)cc1 (stereo not given),107%
16,COc1ccc(C/C(C)=C(\c2ccc(O)cc2)c2ccc(OCCN3CCCCC3)cc2)cc1,67.4%
17,O=C(c1ccc(Br)cc1)C(Br)C(c1ccc(Cl)cc1)C(c1ccccc1)[N+](=O)[O-] (stereo not given),76.5%
18,NS(=O)(=O)c1ccc(C(=O)N=Nc2c(O)[nH]c3ccc(Cl)cc23)cc1,97.4%
19,C=C(C)[C@@H]1CC[C@]2(C(=O)N3CCNCC3)CC[C@]3(C)[C@H](CC[C@@H]4[C@@](C)(CCC(=O)N5CCNCC5)[C@H](C(=C)C)CC[C@]43C)[C@@H]12,57.7%
20,CN(C)CCCn1c2c(c3cnccc3c1=O)C(=O)c1ccccc1-2,-5.36% (active)

row,Compound,growth
1,CCCOC(=O)Nc1nc2ccc(SCC)cc2s1,80.8%
2,COc1ccc(C2CC(c3ccccc3)=NN2C(=O)c2cc(OC)c(OC)c(OC)c2)cc1O (stereo not given),22.5%
3,CCCCCCCCn1ccc2cc(NC(=O)CN3CCN(c4cc(C)nc(Cl)n4)CC3)ccc21,61.4%
4,CC(O)Cc1c[nH]c(=O)[nH]c1=O (stereo not given),126%
5,CC1=Nc2cnc(Nc3ccc(N4CCCCC4)cc3)nc2Nc2ccccc21,19.6%
6,CC(O)CNC(Cc1ccccc1)c1ccc2c(c1)OCO2 (stereo not given),65.8%
7,N#Cc1nn(-c2cc(=O)[nH]c3ccc(Br)cc23)c(N)c1C#N,-86.9% (active)
8,CC[C@@H](C(=O)[C@@H](C)[C@@H](O)[C@H](C)[C@@H]1O[C@@H]([C@@H](CC)C(=O)ONC(=O)c2ccccc2O)CC[C@@H]1C)C1O[C@]2(C=CC(=O)[C@]3(CC[C@@](C)([C@H]4CC[C@](O)(CC)[C@H](C)O4)O3)O2)[C@H](C)C[C@@H]1C (stereo not given in full),31.3%
9,c1cc(OCCN2CCCCCC2)ccc1CNc1ccc2nc(CCC3CCCCC3)[nH]c2c1,50.5%
10,O=C(NCCCCCCNC(=O)OCc1ccc2c(Cl)cc(Cl)c(O)c2n1)OCc1ccc2c(Cl)cc(Cl)c(O)c2n1,-46.2% (active)
11,Cc1ccc2nc(-c3ccc(C(=O)N/N=C/c4ccc([N+](=O)[O-])cc4)cc3)[nH]c2c1,98.2%
12,COc1cc(-c2ccc(-c3ccc(C(=N)N)cc3)s2)cc(OC)c1OC,53.4%
13,COc1ccc(OC)c(Nc2nnc(-c3cc(OC)c(OC)c(OC)c3)o2)c1,98.6%
14,COc1cccc(-c2cn3nc(-c4cn(C)c5ccccc45)sc3n2)c1,94.7%
15,O=C(Nc1ccc(Nc2ccncc2)cc1)c1ccc(Nc2ccnc3ccc([N+](=O)[O-])cc23)cc1,80.3%
16,CC(C)C1C2=C(NCCN1C(=O)c1ccncc1)C(C)(C)N(Cc1ccccc1)C2=O (stereo not given),96.1%
17,CCCN(CCSSCCNc1nc(N(C)O)nc(N(C)O)n1)c1nc(N(C)O)nc(N(C)O)n1,67.9%
18,CCOC(=O)c1cnn(CC(C)O)c1NC(=O)NCc1ccccc1C(F)(F)F (stereo not given),107%
19,CCCCn1c(NC(C)=O)c(S(=O)(=O)c2ccccc2)c2nc3ccccc3nc21,96%
20,CC12OC(CC(O)C1O)n1c3ccccc3c3c4c(c5c6ccccc6n2c5c31)C(=O)N(CCN1CCCC1)C4=O (stereo not given),20.8%
